From PubChem
KB-3-1 tox: kills parental KB-3-1 adenocarcinoma cells | actives 1.4% (n = 400,000) | KB-3-1 viability, CellTiter-Glo ATP luminescence, 72 h | Potency, µM (highest dose often 46.1 µM), hits mostly cytotoxic; note: nearly all actives have a fitted effect of over 60% in size
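Parental KB-3-1 adenocarcinoma cells in phenol-red-free DMEM with 10% FBS were pin-treated with compounds at several concentrations, incubated 72 h at 37 °C, and viability read by CellTiter-Glo luminescence; concentration-effect curves were fitted after normalization.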
ELG1 repair inh: blocks ELG1-dependent DNA repair in HEK293T cells | actives 2.3% (n = 330,000) | HEK293T ELG1-luciferase reporter, luminescence, 16 h; DNA damage induced by 5-fluorouridine | Potency, µM (top dose mostly 46.1 µM), usual class: inhibitors; note: nearly all actives have a fitted effect of over 55% in size
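HEK293T cells expressing luciferase-tagged ELG1 (2,000/well) received 5-Fluorouridine plus compound or DMSO for 16 hr at 37 °C. Luciferase was read by ONE-Glo luminescence after 30 min at room temperature.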
KB-V1 MDR tox: kills drug-selected multidrug resistant KB-V1 cells | KB-V1 MDR cells viability, CellTiter-Glo, 72 h | Potency, µM (top dose mostly 46.1 µM), most hits filed as cytotoxic | actives 3.4% (n = 400,000); note: nearly all actives have a fitted effect of over 60% in size
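Cytotoxicity via CellTiter-Glo luminescence after 72 h compound exposure at 37 degrees C. Cells: drug-selected KB-V1 line, DMEM phenol-red free plus 10% FBS. Compounds tested at multiple concentrations; normalized data fitted to concentration-effect curves.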
MCF10A rerep: DNA re-replication induction in MCF 10a cells | MCF 10A DNA re-replication, Hoechst nuclear intensity, 48 h | Potency, µM (highest dose often 46.1 µM), most hits filed as activators | actives 2.9% (n = 350,000) | AID 624296; note: nearly all actives have a fitted effect of over 50% in size
SW480 rerep: DNA re-replication induction in SW480 cells; SW480 DNA re-replication, Hoechst DNA content imaging, 48 h; Potency, µM (titrated, usually from 46.1 µM), hits mostly activators; actives 1.8% (n = 340,000); AID 624297; note: nearly all actives have a fitted effect of over 55% in size
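Quantitative HTS format with DMSO vehicle controls; 48 hr drug incubation at 37 C, then 40 min Hoechst staining and scanning imager measurement at 405 nm excitation.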
Of the large screens only hits and unclear results are named; the others gave an inactive call. An excerpt weighted towards active compounds, which were near 8.2% of everything screened. Calls come from the whole dose curve; as a rule, active = well fitted curve in the direction sought with a large enough effect; inconclusive = small, poorly fitted or top-dose-only effect, or another doubt; inactive = no such curve, though single readings can be large; an effect the other way counts as inactive or inconclusive.

CC1c2cc3c(cc2CCN1C(=O)c1ccc(Cl)cc1)OCCCO3 (centres undefined)	KB-3-1 tox inconclusive, ELG1 repair inh 23.1µM, KB-V1 MDR tox inconclusive, MCF10A rerep inconclusive, SW480 rerep inconclusive
Cc1ccc(C)c(N2CCN(S(=O)(=O)c3cn(C)c(C)n3)CC2)c1	none (no result: ELG1 repair inh, MCF10A rerep, SW480 rerep)
CCN(CC)c1ccc(C(=O)Nc2cccc(F)c2)cc1	ELG1 repair inh inconclusive, MCF10A rerep inconclusive, SW480 rerep 13µM
CCCCC(=O)Nc1nn(CC(C)C)c2nc3ccccc3cc12	KB-V1 MDR tox 16.4µM, MCF10A rerep inconclusive, SW480 rerep inconclusive
O=C(Nc1ccc(Cl)cc1)C1CCC(=O)N1Cc1ccccc1Cl (centres undefined)	KB-V1 MDR tox inconclusive
CN1CCN(c2ccc(S(=O)(=O)N3CCCCC3)cc2NC(=O)c2ccc3ccccc3c2)CC1	KB-3-1 tox inconclusive, ELG1 repair inh inconclusive, KB-V1 MDR tox 10µM, MCF10A rerep 23µM, SW480 rerep inconclusive
C/C1=C2/[N-]C(C(CC(N)=O)[C@@]2(C)CCC(=O)NCC(C)OP(=O)([O-])O[C@H]2[C@@H](O)[C@@H](n3cnc4cc(C)c(C)cc43)O[C@@H]2CO)[C@]2(C)N=C(/C(C)=C3N=C(/C=C4N=C1C(CCC(N)=O)C\4(C)C)[C@@H](CCC(N)=O)[C@]\3(C)CC(N)=O)[C@@H](CCC(N)=O)[C@]2(C)CC(N)=O.CC(=O)O.[Co] (some centres undefined)	none (no result: KB-3-1 tox, ELG1 repair inh, KB-V1 MDR tox)
Cc1ccc(-n2c(SCC(=O)N/N=C/c3c(C)nn(-c4ccccc4)c3C)nc3ccccc3c2=O)cc1	ELG1 repair inh 23µM
O=C1c2ccccc2C(=O)N1C1C(=O)N2CCSC12C(=O)OCc1ccccc1 (centres undefined)	none (no result: ELG1 repair inh)
CCn1c(=O)c2cc(C(=O)N(CCCOC(C)C)Cc3ccco3)sc2c2ccccc21	KB-V1 MDR tox inconclusive (no result: ELG1 repair inh, MCF10A rerep, SW480 rerep)
O=C(OCC(=O)c1c[nH]c2ccccc12)c1ccc([N+](=O)[O-])s1	ELG1 repair inh inconclusive, KB-V1 MDR tox inconclusive, SW480 rerep 20.6µM
COc1cccc(-c2ccc3c(c2)O[C@@H](CN(C)C(=O)C2CCOCC2)[C@H](C)CN([C@H](C)CO)S3(=O)=O)c1	none (no result: ELG1 repair inh, MCF10A rerep, SW480 rerep)
Cn1c(=O)oc2cc(S(=O)(=O)N3CCCC(C(=O)NC4CCCc5ccccc54)C3)ccc21 (centres undefined)	KB-3-1 tox 5.8µM, ELG1 repair inh 2.9µM, KB-V1 MDR tox inconclusive
CCc1ccc(NC(=O)c2cc3ccccn3n2)cc1	KB-3-1 tox 14.6µM, KB-V1 MDR tox inconclusive (no result: ELG1 repair inh, MCF10A rerep, SW480 rerep)
COc1ccc(C(C)(NC(C)=O)c2nc(/C=C/c3ccccc3)cs2)cc1 (centres undefined)	none (no result: ELG1 repair inh, MCF10A rerep, SW480 rerep)
O=C(N/N=C/c1sc(=O)n(Cc2ccc(Br)cc2)c1Cl)c1ccco1	KB-3-1 tox inconclusive, MCF10A rerep 18µM
CCn1c(=O)cc(SCC(=O)NCc2ccco2)c2ccccc21	KB-3-1 tox 26µM, ELG1 repair inh inconclusive, KB-V1 MDR tox inconclusive, MCF10A rerep 3.7µM, SW480 rerep 21µM
CSc1ccc(/C=C/C(=O)OCC(=O)N2CCN(S(=O)(=O)c3ccc(C)cc3C)CC2)cc1	ELG1 repair inh inconclusive
Cc1ccc(NC(=S)N(C)C(c2ccccc2)c2ccccc2)cc1C	ELG1 repair inh 13µM
O=C(Nc1ccccc1C(=O)NC1CCCC1)NC1CCCC1	none
N#C/C(=C\c1cn(CCOc2ccccc2)c2ccccc12)C(=O)NCC1CCCO1 (centres undefined)	ELG1 repair inh inconclusive, KB-V1 MDR tox 6.5µM, SW480 rerep inconclusive
CCOC(=O)CSc1nc2c(sc(=S)n2-c2ccc(CC)cc2)c(=O)[nH]1	none
COc1ccc(CNC(=O)/C=C/c2ccc(S(=O)(=O)N3CCOCC3)cc2)cc1	ELG1 repair inh inconclusive
COc1cc(/C=C/C(=O)O)cc(OC)c1O	none (no result: ELG1 repair inh)
O=C(NNC1=C(C(=O)C(F)(F)F)CCC1)c1ccc(Br)cc1	ELG1 repair inh inconclusive, MCF10A rerep inconclusive, SW480 rerep 9.2µM
CCC(=O)N1CCCC1(C)C(=O)Nc1ccc2nc(C)ccc2c1 (centres undefined)	none (no result: ELG1 repair inh, MCF10A rerep, SW480 rerep)
O=C(Nc1ccc(Cl)c([N+](=O)[O-])c1)C(Sc1ccccc1)c1ccccc1 (centres undefined)	KB-3-1 tox 26µM, KB-V1 MDR tox inconclusive, MCF10A rerep inconclusive
CCCN1C(=O)C(O)(C2COC(C)(C)CC2=O)c2ccccc21 (centres undefined)	SW480 rerep inconclusive
COc1cc(/C=C/c2ccc3cccc(O)c3n2)ccc1O	KB-3-1 tox inconclusive, ELG1 repair inh inconclusive, MCF10A rerep 12µM
O=S(=O)(c1ccc(Cl)c(F)c1)N1CCC(c2nc(-c3ccncc3)no2)CC1	ELG1 repair inh inconclusive, KB-V1 MDR tox 21µM
COc1ccc(CCNC(=O)C2CC(=O)N(c3ccc(C(C)(C)C)cc3)C2)cc1OC (centres undefined)	MCF10A rerep 0.58µM
Cc1cc(O)cc(O)c1C(=O)Cc1ccccc1	ELG1 repair inh 10µM
COCCNC(=O)NC12CC3CC(CC(C3)C1)C2	none
COc1cc(C(=O)Nc2nnc(C3=COCCO3)o2)cc(OC)c1OC	KB-3-1 tox inconclusive, KB-V1 MDR tox inconclusive
O=Cc1ccc2ccc3cccnc3c2n1	MCF10A rerep inconclusive, SW480 rerep 20.6µM
Cc1ccccc1S(=O)(=O)Cc1ccc(C(=O)N2CCN(c3cccc(C)c3C)CC2)o1	KB-3-1 tox 5.2µM, ELG1 repair inh 7.3µM, KB-V1 MDR tox 5.8µM, MCF10A rerep 2.3µM, SW480 rerep 4.1µM
CC(=O)c1ccc(NC(=O)c2ccc3nc(-c4ccco4)c(-c4ccco4)nc3c2)cc1	ELG1 repair inh inconclusive, MCF10A rerep inconclusive, SW480 rerep inconclusive
COc1ccc(/C=N/n2cc(-c3ccccc3)nc2N)cc1	KB-3-1 tox 3.7µM, KB-V1 MDR tox 7.3µM, MCF10A rerep 23µM, SW480 rerep inconclusive
C[C@H]1CN([C@@H](C)CO)C(=O)CCCn2nncc2CO[C@H]1CN(C)C(=O)Nc1ccnc(N2CCOCC2)c1	KB-V1 MDR tox inconclusive (no result: ELG1 repair inh, MCF10A rerep, SW480 rerep)
CC(C)Oc1ccc(C(CCNCc2ccc(O)cc2)c2ccccc2)cc1 (centres undefined)	KB-3-1 tox inconclusive, KB-V1 MDR tox 18.4µM, MCF10A rerep inconclusive
N#C/C(=C\c1cccn1-c1ccccc1)C(=O)NC1CCCCC1	KB-3-1 tox 5.8µM, ELG1 repair inh inconclusive, KB-V1 MDR tox 4.6µM, SW480 rerep inconclusive
O=C(NC(=S)Nc1cccc(Cl)c1N1CCOCC1)c1cccs1	ELG1 repair inh inconclusive
CCOC(=O)Cn1c(=O)oc2cc(S(=O)(=O)N3CCN(c4cccc(C)c4C)CC3)ccc21	none (no result: ELG1 repair inh, MCF10A rerep, SW480 rerep)
COc1cc(C(=O)Nc2nc(-c3cccs3)cs2)cc(OC)c1OC	ELG1 repair inh 13µM, MCF10A rerep inconclusive
Cc1nc2sccn2c(=O)c1CCN1CCC(=C(c2ccccc2)c2ccc(F)cc2)CC1	MCF10A rerep 5.2µM (no result: KB-3-1 tox, KB-V1 MDR tox)
CCOc1ccc(S(=O)(=O)NCCC(=O)NC2CCC(C)CC2)cc1 (centres undefined)	none
